Measured values from PubChem BioAssay AID504891 (National Center for Advancing Translational Sciences (NCATS), 2011).
Out of some 390,000 compounds screened, about 35 (0.009%) were called active. Not shown: some 6% with an inconclusive outcome. For the sample, actives were picked, then their nearest neighbours and some compounds at random. Unmarked numbers belong to inactive results. Calls come from the whole dose curve; as a rule, active = well fitted inhibition curve with a large enough effect in the polarisation, with a control signal flat (not every such curve was filed as active); inconclusive = small, poorly fitted or top-dose-only effect, or effect the other way, or a change in a side signal; inactive = no such curve, though single readings can be large or run the other way; the % refers to the polarisation.

Target: Peptidyl-prolyl cis-trans isomerase NIMA-interacting 1 (Homo sapiens) (UniProt Q13526)
Sequence (Q13526 whole entry, looked up): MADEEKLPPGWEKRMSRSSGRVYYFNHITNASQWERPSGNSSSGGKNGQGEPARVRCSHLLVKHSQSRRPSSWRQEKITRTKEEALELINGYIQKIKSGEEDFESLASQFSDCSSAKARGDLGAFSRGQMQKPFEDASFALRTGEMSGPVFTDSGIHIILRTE
Test: qHTS Assay to Find Inhibitors of Pin1
Settings: Pin1 FP peptide displacement, HiFluor488, 10 min; series mostly up to 115 µM; activity, negative = inhibition: at the top concentration
Text: NIH Molecular Libraries Probe Production Network [MLPCN]
NIH Chemical Genomics Center [NCGC]
The unique chemical properties of Pro allow for the adoption of two completely distinct amide bond conformations (cis and trans). Peptidyl-prolyl cis/trans isomerases (PPIases) are evolutionary conserved enzymes that catalyze cis/trans isomerization of peptidyl-prolyl peptide bonds. Distinct from all other PPIases such as cyclophilins and FK506-binding proteins (FKBPs), Pin1 binds a subset of phos.Ser/Thr-Pro-containing proteins using its protein-targeting WW domain and isomerizes only specific phos.Ser/Thr-Pro bonds, which cannot be effectively catalyzed by other known PPIases.
Pin1-catalyzed conformational regulation can control a spectrum of activities of many key regulators in diverse cellular processes such as cell growth, genotoxic and other stress responses, immune response, germ cell development, neuronal differentiation and survival. Pin1 has emerged as a novel molecular timer that modulates its multiple targets at various steps of a given cellular process to synergistically control the amplitude and duration of a cellular response or process. Importantly, Pin1 is tightly regulated by multiple levels and its deregulation has an important role in a growing number of pathological conditions, including cancer, Alzheimer's disease, aging, asthma and microbial infection, providing a potentially new therapeutic option.
The goal of this screen is to find small-molecule inhibitors of Pin1 using a fluorescence polarization competition assay. A HiFluor-488-labeled peptide binds to the active site of Pin1 and can be displaced by compounds. Compounds were screened as a concentration-titration series that ranged from 57 uM to 0.7 nM.
NCGC Assay Protocol Summary:
Pin1 (0.6 uM) was dispensed into black, solid 1536-well plates at 2 uL/well in 10 mM HEPES (pH 7.5), 10 mM NaCl, 0.01% Tween20, 1 mM DTT, and 1% glycerol. Then, 23 nL of compounds or DMSO were delivered to each well using a pin tool. Two uL of Pin1-1b-HiFluor488 peptide (10 mM HEPES (pH 7.5), 10 mM NaCl, 0.01% Tween20, 1 mM DTT, and 1% glycerol, 0.02 uM Pin1-1b-HiFluor488) was then dispensed, and plates were incubated at room temperature for 10 min. The plates were measured on a ViewLux plate reader for fluorescence polarization signal using a 480/20 nM nm excitation filter and 540/25 nM nm S and P emission filters with a 20 second exposure. The %Activity was determined from the corrected fluorescence polarization values. Unlabeled Pin1-1c peptide was used as a control (3.5 mM two-fold serial; 20 uM final concentration) along with a 1x (0.3 uM) and 0x (no-enzyme) Pin1 enzyme control to normalize %Activity of identified inhibitors; 0x enzyme values corresponded to 100%Activity (full inhibition), while 1x Pin1 enzyme values were used to normalize 0%Activity (no inhibition).
Concentration-response curves were fitted to the signals arising from the resulting fluorescence polarization. The concentration-effect curves were then classified based on curve quality (r2), response magnitude and degree of measured activity, and compounds were subsequently categorized based on their curve class.
Keywords: Peptidyl prolyl isomerase, Pin1, fluorescence polarization, MLSMR, MLPCN, NIH Roadmap, qHTS, NCGC

Compound | activity, negative = inhibition
Cc1ccc(-c2nc(=N)sn2Cc2ccccc2)cc1 | 0.942%
CC(=O)N1c2ccccc2CC1C(=O)N1CCN(c2ccc(F)cc2)CC1 (stereo not given) | -8.41%
COc1cccc(C2C(C(=O)Nc3ccc(C)cc3C)=C(C)Nc3c(C(=O)Nc4ccccc4)cnn32)c1 (stereo not given) | 11.3%
OCCNc1ncnc2oc(-c3ccco3)c(-c3ccco3)c12 | -1.56%
Cc1ccc(S(=O)(=O)NC(N)=NCCC[C@@H](NC(=O)CNC(=O)c2ccccc2)C(=O)Nc2cc(C(F)(F)F)ccc2Cl)cc1 | 4.14%
COc1ccc(-c2ccc3ncnc(NCc4cccs4)c3c2)cc1OC | 0.753%
Cn1nnnc1Sc1ncnc2scc(-c3ccccc3[N+](=O)[O-])c12 | 0.265%
COc1ccc(OC)c(NC(=O)CN2CCCN(Cc3cc(C)ccc3C)S2(=O)=O)c1 | -5.1%
CC(=O)OCC(NC(=O)C(Cc1ccccc1)NC(=O)OC(C)(C)C)C1OC(n2ccc(=O)[nH]c2=O)C(OC(C)=O)C1OC(C)=O (stereo not given) | -9.82%
CCOC(=O)c1c(N)n(-c2cccc(C)c2C)c2nc3ccccc3nc12 | 2.25%
CCCCS(=O)(=O)c1oc(-c2cccs2)nc1S(=O)(=O)c1ccccc1 | 14.3%
CC(=O)Nc1ccc(S(=O)(=O)N2N=NC3C2C2CC4C3(CN(C(=O)OC(C)(C)C)S4(=O)=O)O2)cc1 (stereo not given) | 1.34%
CCc1cccc(C)c1NS(=O)(=O)c1ccc(-c2cc(C)no2)s1 | 12.7%
COc1cc(C(=O)N2CCN(c3ccc(Nc4ccc(C)cc4)nn3)CC2)cc(OC)c1OC | 10.4%
CC(Nc1ncnc2ccc(-c3ccc4c(c3)OCO4)cc12)c1ccco1 (stereo not given) | 14.7%
COc1ccc(CNC(=O)COCc2cc(-c3cccs3)on2)cc1OC | -2.23%
COc1ccc(Cn2ccn(CC(=O)Nc3cc(C)ccc3C)c(=O)c2=O)cc1 | inactive
Cc1cccc(S(=O)(=O)c2cn(Cc3ccccc3)c3cc(N4CCOCC4)c(F)cc3c2=O)c1 | 9.72%
COc1ccc(C2Nc3ccccc3C(=O)N2Cc2ccccc2)cc1COc1ccc(C(N)=O)cc1 (stereo not given) | 29.2%
CC(=O)NC(c1cccs1)c1cc(Cl)c2cccnc2c1O (stereo not given) | 0.471%

Compound | activity, negative = inhibition
COc1ccc(-c2onc(C)c2C)cc1S(=O)(=O)NCc1cccs1 | -1.97%
Cc1ccc(Cl)cc1NC(=O)Cc1ccc(-n2c(C)nc3cccnc32)cc1 | 20.3%
CCCc1cc(=O)n2[nH]c(NCc3ccc(CC)cc3)nc2n1 | -1.99%
CCCCN(CC)CCCNC(=O)Cn1ncc2c([nH]c3ccc(C)cc32)c1=O | -1.71%
Cc1cc2c(s1)c1cnn(Cc3cc(F)c(Cl)cc3Cl)c(=O)c1n2C | -4%
NC(=O)C1CCN(c2ncc(-c3ccc(Cl)cc3)s2)CC1 | 6.84%
COc1cccc(C(=O)NC2CCN(C#N)CC2)c1 | -5.15%
CCN(CC)/[N+]([O-])=N/Oc1cc(O/[N+]([O-])=N/N2CCCC2CO)c([N+](=O)[O-])cc1[N+](=O)[O-] (stereo not given) | -3.49%
CCOc1ccccc1NC(=O)Cn1c(=O)n(-c2cccc(C)c2)c(=O)c2c1c1cc(OC)ccc1n2C | -2.84%
CC(=O)N1CCCc2ccc(NS(=O)(=O)c3ccc(F)cc3F)cc21 | 49.4%
COc1ccc(-c2nc(=N)sn2-c2ccccc2)cc1 | 8.42%
C=C1CCN(C(CC(C)C)C(=O)NCc2cc(OC)c(OC)c(OC)c2)S(=O)(=O)c2ccccc21 (stereo not given) | 3.4%
Cc1cc(C(=O)OCC(=O)N2C(C)CCCC2C)c2ccccc2n1 (stereo not given) | 3.11%
O=C(Cn1c(-c2cccs2)cc2ccccc21)NCCc1ccc(Cl)cc1 | 1.33%
COCCNC(=O)CSc1nc(-c2ccccc2)[nH]c1-c1ccc(C)cc1 | 1.52%
CCCc1nn2c(=O)cc(COC(=O)c3ccc(NC(=O)C(C)Oc4ccccc4)cc3)nc2s1 (stereo not given) | -8.84%
c1coc(CCNc2ncnc3ccc(-c4ccc5c(c4)OCO5)cc23)c1 | 26.5%
COc1cccc(OC2=NS(=O)(=O)c3ccccc32)c1 | 25% [at 163 µM]
CNC(=O)CN1C(=O)c2cccnc2Sc2ccccc21 | 8.77%
C#CCOc1ccc(C2CC(=O)Nc3c2c(C)nn3-c2nc(C)cc(C)n2)cc1 (stereo not given) | -7.62%
